In PubChem BioAssay (Tox21):
Records with an inconclusive call do not appear. Activity calls are given as the source filed them. Unless noted, the call rests on the fitted dose curve.

What was measured:
[1] = Nuclear factor erythroid 2-related factor 2/antioxidant responsive element (Nrf2/ARE) small molecule agonists: qHTS cell viability counter screen in human keratinocytes (AID 1919968; active means well fitted curve in the direction sought with a large enough effect in the repeat runs; an effect the other way counts as inactive or inconclusive; further: nearly all actives have a fitted effect of over 55% in size)
Method in brief: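 KeratinoSens cells (HaCaT keratinocytes stably carrying an ARE-luciferase reporter) were seeded at 1,500 cells/well and rested 5 h at 37 C/5% CO2. They were then exposed to compounds in DMSO for 23 h. Viability was read by CellTiter-Fluor fluorescence after 1 h.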

[2] = Nuclear factor erythroid 2-related factor 2/antioxidant responsive element (Nrf2/ARE) small molecule agonists: luciferase reporter gene qHTS assay in human keratinocytes (AID 1919969); further: nearly all actives have a fitted effect of over 35% in size; further: potency means the concentration at half of the fitted maximal effect
[3] = target: Gonadotropin-releasing hormone receptor (Homo sapiens) (UniProt P30968); test: Human gonadotropin-releasing hormone receptor (GnRHR) small molecule agonists, calcium flux assay in GnRHR-HEK293 cells (AID 1920063); further: nearly all actives have a fitted effect of over 35% in size
Method in brief: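 HEK293 cells stably expressing human GnRHR were plated 18 h at 37 °C, loaded with calcium dye 1 h at 37 °C, then given compound in agonist mode; fluorescence (Ex/Em 480/540) read kinetically for 3 min at 1 s intervals.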

[4] = target: KiSS-1 receptor (Homo sapiens) (UniProt Q969F8); test: Human kisspeptin (KISS1R) small molecule agonists, calcium flux assay in KISS1R-HEK293 cells (AID 1920064; active means well fitted curve in the direction sought with a large enough effect in the repeat runs; an effect the other way counts as inactive or inconclusive)
Method in brief: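 HEK293 cells stably expressing human KISS1R were plated 18 h at 37 °C, loaded with calcium dye for 1 h at 37 °C, then given compound by pin tool. Fluorescence (Ex/Em 480/540) was read kinetically for 3 min.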

[5] = G protein-coupled receptor (GPCR) small molecule agonists, calcium flux assay: HEK293 wild type cell line counter screen (AID 1920065)
Method in brief: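 Cells were plated and cultured 18 h at 37 C/5% CO2, then loaded with calcium dye for 1 h at 37 C. Compounds in DMSO were pin-transferred in agonist mode, and fluorescence (Ex/Em 480/540) was read kinetically for 3 min at 1 s intervals.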

[6] = p53 small molecule agonists, cell-based qHTS assay with human liver microsomes (AID 1963577);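 further: p53 response element beta-lactamase reporter cells with liver microsomes plus NADPH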
Method in brief: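 With metabolic activation: human liver microsomes (0.5 mg/mL final) plus NADPH (0.5 mg/mL final) added alongside compounds to p53RE-bla cells; 16 h 37 C exposure; beta-lactamase read by LiveBLAzer fluorescence.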

[7] = p53 small molecule agonists, cell-based qHTS assay with rat liver microsomes (AID 1963578)
Method in brief: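 Metabolic activation by rat liver microsomes and NADPH, each 0.5 mg/mL final, added right after compounds to p53RE-bla reporter cells (4,000/well, plated 5 h earlier). 16 h at 37 C, then LiveBLAzer substrate for 2 h at room temperature in the dark; fluorescence read-out.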

[8] = p53 small molecule agonists, cell-based qHTS assay with human liver microsomes: qHTS cell viability counter screen (AID 1963579); further: nearly all actives have a fitted effect of over 45% in size; further: potency means the concentration at half of the fitted maximal effect
Method in brief: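 Metabolic activation used human liver microsomes and NADPH, both 0.5 mg/mL final, over 16 hours at 37 C on p53RE-bla cells (4,000/well). Cytotoxicity measured by CellTiter-Glo luminescence, 30 min at room temperature.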

[9] = p53 small molecule agonists, cell-based qHTS assay with rat liver microsomes: qHTS cell viability counter screen (AID 1963580); further: nearly all actives have a fitted effect of over 45% in size
Method in brief: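 In HCT-116 cells carrying a p53 response element-bla reporter, compounds were metabolically activated in situ by rat liver microsomes with NADPH over 16 h. Cell ATP content then served as the cytotoxicity measure.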

[10] = target: 5-hydroxytryptamine receptor 2A (Homo sapiens) (UniProt P28223); test: 5-hydroxytryptamine receptor 2A (HTR2A) small molecule antagonists, cell-based qHTS assay (AID 1963586); further: nearly all actives have a fitted effect of over 45% in size
Method in brief: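 Antagonist-mode intracellular calcium assay: DOI (4 nM) added after 5 min compound pre-incubation at room temperature to dye-loaded HTR2A-CHO cells. Fluorescence followed for 3 min, sampled every second.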

[11] = target: 5-hydroxytryptamine receptor 2A (Homo sapiens) (UniProt P28223); test: 5-hydroxytryptamine receptor 2A (HTR2A) small molecule agonists, cell-based qHTS assay (AID 1963587); further: nearly all actives have a fitted effect of over 30% in size
Method in brief: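 HTR2A-CHO cells, plated 18 h at 37 C/5% CO2, dye-loaded 1 h at 37 C; compounds in DMSO added by pin tool (agonist mode). Intracellular calcium flux read as kinetic fluorescence on FDSS over 2 min at 1 s intervals.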

[12] = target: Muscarinic acetylcholine receptor M1 (Homo sapiens) (UniProt P11229); test: Cholinergic receptor muscarinic 1 (CHRM1) small molecule antagonists, cell-based qHTS assay (AID 1963588); further: nearly all actives have a fitted effect of over 40% in size
Method in brief: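 CHRM1-CHO calcium-flux assay, antagonist mode. Cells were seeded 18 h, dye-loaded 1 h at 37 C and given compound for 5 min at RT, then acetylcholine was added at 50nM. FDSS fluorescence was read 3 min; 15 concentrations, three runs.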

[13] = target: Muscarinic acetylcholine receptor M1 (Homo sapiens) (UniProt P11229); test: Cholinergic receptor muscarinic 1 (CHRM1) small molecule agonists, cell-based qHTS assay (AID 1963589); further: nearly all actives have a fitted effect of over 35% in size
Method in brief: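 CHO cells stably expressing human CHRM1, seeded 18 h at 37 C/5% CO2, dye-loaded 1 h at 37 C, then given compound in agonist mode; intracellular calcium fluorescence read kinetically at 1 s intervals. Fifteen concentrations, three independent runs.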

[14] = cAMP Responsive Elements (CRE) small molecule agonists, cell-based qHTS assay (AID 1963590)
Method in brief: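 CRE-bla HEK 293T cells in DMEM with 10% dialyzed FBS, NEAA, pyruvate and 25 mM HEPES were plated 18 h at 37 C/5% CO2, then exposed to compounds in DMSO for 3 h before LiveBLAzer B/G FRET substrate addition.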

[15] = cAMP Responsive Elements (CRE) small molecule antagonists, cell-based qHTS assay (AID 1963591; active means well fitted inhibition curve with a large enough effect in the signal ratio in the repeat runs, not every such curve was filed as active; the % refers to the signal ratio)
Method in brief: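 CRE-bla HEK293T cells were plated 18 h at 37 °C/5% CO2, pinned with compound in DMSO, then stimulated with NKH477 at 0.25 uM final for 3 h. LiveBLAzer B/G FRET substrate was added and plates incubated 2 h at room temperature.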

[16] = target: Beta-2 adrenergic receptor (Homo sapiens) (UniProt P07550); test: Adrenergic beta2 receptor (ADRB2) small molecule antagonists, cell-based qHTS assay (AID 1963592); further: series mostly up to about 92 µM; nearly all actives have a fitted effect of over 50% in size
Method in brief: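 Cells (CHO, stable ADRB2 overexpression) incubated 18-20hr at 37C; compounds added from DMSO; agonist mix (1nM isoproterenol, 100uM IBMX, 25uM Ro-20-1724) added; 0.5hr RT; d2-cAMP and anti-cAMP-cryptate added; 1hr RT; 665/615 nm read.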

[17] = target: Beta-2 adrenergic receptor (Homo sapiens) (UniProt P07550); test: Adrenergic beta2 receptor (ADRB2) small molecule agonists, cell-based qHTS assay (AID 1963593);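 further: CHO cells stably overexpressing human ADRB2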
Method in brief: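 CHO cells stably over-expressing ADRB2 were plated overnight at 37C, then dosed with compounds plus a stimulation mix containing 100uM IBMX and 25uM Ro-20-1724 for 0.5hr at room temperature. cAMP was measured by HTRF competition, 1hr.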

[18] = target: D(2) dopamine receptor (Homo sapiens) (UniProt P14416); test: Dopamine D2 receptor (DRD2) small molecule agonists, cell-based qHTS assay (AID 1963594); further: nearly all actives have a fitted effect of over 35% in size
Method in brief: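 HEK293 cells stably expressing DRD2 were cultured 24 h at 37 C, then given Ro20-1724 (0.1 mM final) and compounds for 10 min at room temperature. NKH477 (200nM) was then added for 30 min. cAMP was read by HTRF.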

[19] = target: D(2) dopamine receptor (Homo sapiens) (UniProt P14416); test: Dopamine D2 receptor (DRD2) small molecule antagonists, cell-based qHTS assay (AID 1963595; active means well fitted inhibition curve with a large enough effect in the signal ratio in the repeat runs, with a control signal flat; the % refers to the signal ratio)
Method in brief: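 Cells were plated and grown for 24 h at 37 °C. Ro20-1724 (0.1 mM final) went in first, then compound for 10 min. NKH477 (200 nM) with quinpirole (12 nM) followed for 30 min at RT, then HTRF detection reagents for 1 h.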

[20] = p53 small molecule agonists, cell-based qHTS assay: qHTS cell viability counter screen (AID 1963581); further: nearly all actives have a fitted effect of over 45% in size
Method in brief: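 p53RE-bla HCT-116 cells were exposed to compounds for 16 h at 37 C; after the beta-lactamase FRET read in the same wells, CellTiter-Glo was added and luminescence (intracellular ATP) read after 30 min at room temperature.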

Measured: Potency

Beta-2 adrenergic receptor (Homo sapiens), sequence (P07550 whole entry, looked up): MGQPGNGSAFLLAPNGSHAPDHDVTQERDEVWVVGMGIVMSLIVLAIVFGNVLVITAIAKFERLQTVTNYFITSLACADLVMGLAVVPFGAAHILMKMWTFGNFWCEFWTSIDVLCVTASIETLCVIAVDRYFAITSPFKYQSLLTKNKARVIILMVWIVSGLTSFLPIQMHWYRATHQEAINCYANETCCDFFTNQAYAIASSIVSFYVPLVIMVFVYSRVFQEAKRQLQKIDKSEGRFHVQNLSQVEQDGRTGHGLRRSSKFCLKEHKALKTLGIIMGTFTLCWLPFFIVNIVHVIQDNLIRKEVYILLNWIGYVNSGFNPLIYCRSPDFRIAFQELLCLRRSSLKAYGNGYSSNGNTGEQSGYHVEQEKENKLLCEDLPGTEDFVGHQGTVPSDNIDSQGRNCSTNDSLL
Gonadotropin-releasing hormone receptor (Homo sapiens), sequence (P30968 whole entry, looked up): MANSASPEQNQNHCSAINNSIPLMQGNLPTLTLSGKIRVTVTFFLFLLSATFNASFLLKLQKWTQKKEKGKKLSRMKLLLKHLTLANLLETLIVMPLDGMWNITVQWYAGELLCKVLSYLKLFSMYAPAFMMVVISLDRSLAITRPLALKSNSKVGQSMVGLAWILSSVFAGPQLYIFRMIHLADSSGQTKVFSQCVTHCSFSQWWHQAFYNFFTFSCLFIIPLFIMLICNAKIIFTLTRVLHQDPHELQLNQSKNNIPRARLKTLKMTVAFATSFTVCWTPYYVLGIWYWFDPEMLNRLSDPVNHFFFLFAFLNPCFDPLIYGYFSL
KiSS-1 receptor (Homo sapiens), sequence (Q969F8 whole entry, looked up): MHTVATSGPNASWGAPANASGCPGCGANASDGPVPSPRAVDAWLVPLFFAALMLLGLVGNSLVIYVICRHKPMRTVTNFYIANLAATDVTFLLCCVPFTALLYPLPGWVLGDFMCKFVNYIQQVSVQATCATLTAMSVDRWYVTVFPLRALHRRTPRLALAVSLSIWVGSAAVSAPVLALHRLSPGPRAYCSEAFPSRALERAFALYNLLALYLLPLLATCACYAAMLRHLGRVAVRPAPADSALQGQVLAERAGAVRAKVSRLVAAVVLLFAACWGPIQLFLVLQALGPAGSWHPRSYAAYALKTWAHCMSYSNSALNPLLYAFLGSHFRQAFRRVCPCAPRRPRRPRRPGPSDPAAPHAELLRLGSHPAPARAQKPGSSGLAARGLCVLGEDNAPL
5-hydroxytryptamine receptor 2A (Homo sapiens), sequence (P28223 whole entry, looked up): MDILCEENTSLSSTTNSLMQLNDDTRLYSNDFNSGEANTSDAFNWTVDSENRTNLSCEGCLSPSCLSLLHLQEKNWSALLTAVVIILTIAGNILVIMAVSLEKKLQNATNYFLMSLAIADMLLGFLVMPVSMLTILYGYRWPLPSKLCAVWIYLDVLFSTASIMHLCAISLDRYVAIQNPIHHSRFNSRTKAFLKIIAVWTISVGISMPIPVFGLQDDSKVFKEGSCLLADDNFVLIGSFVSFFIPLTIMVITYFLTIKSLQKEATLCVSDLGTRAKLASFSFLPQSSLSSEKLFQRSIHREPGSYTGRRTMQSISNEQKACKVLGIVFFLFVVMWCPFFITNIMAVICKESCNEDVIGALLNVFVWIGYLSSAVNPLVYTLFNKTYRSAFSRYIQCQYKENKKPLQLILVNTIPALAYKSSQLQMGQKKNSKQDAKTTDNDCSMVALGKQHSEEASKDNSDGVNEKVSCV
Muscarinic acetylcholine receptor M1 (Homo sapiens), sequence (P11229 whole entry, looked up): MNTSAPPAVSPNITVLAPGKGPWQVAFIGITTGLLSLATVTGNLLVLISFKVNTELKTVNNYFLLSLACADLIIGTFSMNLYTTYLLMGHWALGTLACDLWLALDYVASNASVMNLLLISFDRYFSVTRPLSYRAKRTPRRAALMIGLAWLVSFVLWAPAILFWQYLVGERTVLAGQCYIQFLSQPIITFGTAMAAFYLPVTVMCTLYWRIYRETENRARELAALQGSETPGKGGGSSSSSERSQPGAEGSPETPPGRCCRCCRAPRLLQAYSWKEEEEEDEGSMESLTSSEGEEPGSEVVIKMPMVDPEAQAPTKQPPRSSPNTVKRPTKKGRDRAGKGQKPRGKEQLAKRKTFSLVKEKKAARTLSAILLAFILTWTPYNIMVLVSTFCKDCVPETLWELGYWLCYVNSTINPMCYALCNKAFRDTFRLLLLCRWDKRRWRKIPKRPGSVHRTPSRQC
D(2) dopamine receptor (Homo sapiens), sequence (P14416 whole entry, looked up): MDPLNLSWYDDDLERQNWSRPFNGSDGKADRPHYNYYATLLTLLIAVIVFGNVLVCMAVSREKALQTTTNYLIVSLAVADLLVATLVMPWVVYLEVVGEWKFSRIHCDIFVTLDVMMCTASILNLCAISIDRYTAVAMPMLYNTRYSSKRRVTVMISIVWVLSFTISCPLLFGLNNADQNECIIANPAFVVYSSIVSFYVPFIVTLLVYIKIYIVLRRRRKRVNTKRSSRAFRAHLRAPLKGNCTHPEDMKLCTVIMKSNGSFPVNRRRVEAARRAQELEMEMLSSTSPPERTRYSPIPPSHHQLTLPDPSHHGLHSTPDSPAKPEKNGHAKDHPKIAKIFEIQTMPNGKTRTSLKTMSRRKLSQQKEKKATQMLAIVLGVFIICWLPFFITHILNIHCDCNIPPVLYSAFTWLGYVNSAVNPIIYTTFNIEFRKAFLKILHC

CC1OC(=O)C(C)OC1=O (centres undefined)
inactive: [1] | [2] | [3] | [4] | [5] | [6] | [7] | [8] | [9] | [10] | [11] | [12] | [13] | [14] | [15] | [16] | [17] | [18] | [19]

CC1(C)C(=O)N(CO)C(=O)N1CO
inactive: [1] | [2] | [3] | [4] | [5] | [6] | [7] | [8] | [9] | [10] | [11] | [12] | [13] | [14] | [15] | [16] | [18] | [19]

COC(C)OC
inactive: [1] | [2] | [3] | [4] | [5] | [6] | [7] | [8] | [9] | [10] | [11] | [12] | [13] | [14] | [16] | [18] | [19]

OC(CCN1CCCC1)(c1ccccc1)C1CCCCC1 (centres undefined)
inactive: [1] | [2] | [3] | [4] | [5] | [6] | [7] | [8] | [9] | [10] | [11] | [12] | [13] | [14] | [16] | [18] | [19]

C=CCSSCCC
inactive: [1] | [2] | [3] | [4] | [5] | [6] | [7] | [8] | [9] | [10] | [11] | [12] | [13] | [14] | [15] | [16] | [17] | [18] | [19]

CCCCC(CC)COC(=O)COc1ccc(Cl)cc1C (centres undefined)
inactive: [1] | [2] | [3] | [4] | [5] | [6] | [7] | [8] | [9] | [10] | [11] | [12] | [13] | [14] | [15] | [16] | [18]

CCOC(=O)C(=O)OCC
inactive: [1] | [2] | [3] | [4] | [5] | [6] | [7] | [8] | [9] | [10] | [11] | [12] | [13] | [14] | [15] | [16] | [17] | [18] | [19]

C=C(C)C(=O)OCCCC
inactive: [1] | [2] | [3] | [4] | [5] | [6] | [7] | [8] | [9] | [10] | [11] | [12] | [13] | [14] | [15] | [16] | [17] | [18] | [19]

O=C(c1ccccc1)c1ccc2n1CCC2C(=O)O (centres undefined)
inactive: [1] | [2] | [3] | [4] | [5] | [6] | [7] | [8] | [9] | [20] | [16] | [18]

C[Si]1(C)O[Si](C)(C)O[Si](C)(C)O1
inactive: [1] | [2] | [3] | [4] | [5] | [6] | [7] | [8] | [9] | [10] | [11] | [12] | [13] | [14] | [15] | [16] | [18] | [19]

CCCCC(=O)O[C@]1(C(=O)CO)[C@H](C)C[C@H]2[C@@H]3CCC4=CC(=O)C=C[C@]4(C)[C@@]3(F)[C@@H](O)C[C@@]21C
inactive: [1] | [2] | [3] | [4] | [5] | [6] | [7] | [8] | [9] | [10] | [11] | [12] | [13] | [14] | [16] | [18] | [19]

COc1c(C)c2c(c(O)c1C/C=C(\C)CCC(=O)OCCN1CCOCC1)C(=O)OC2
inactive: [1] | [2] | [3] | [4] | [5] | [6] | [7] | [8] | [9] | [20] | [16] | [17] | [18] | [19]

Nc1ccccc1S(=O)(=O)c1ccccc1
inactive: [1] | [2] | [3] | [4] | [5] | [6] | [7] | [8] | [9] | [10] | [11] | [12] | [13] | [14] | [15] | [16] | [18] | [19]

OCCC(F)(F)C(F)(F)C(F)(F)C(F)(F)C(F)(F)C(F)(F)C(F)(F)C(F)(F)F
inactive: [1] | [2] | [3] | [4] | [5] | [6] | [7] | [8] | [9] | [10] | [11] | [12] | [13] | [14] | [15] | [16]

O=C1c2ccccc2C(=O)N1CCl
inactive: [1] | [2] | [3] | [4] | [5] | [6] | [7] | [8] | [9] | [11] | [12] | [13] | [14] | [16] | [17] | [18] | [19]

C#CC(O)CCCCC (centres undefined)
inactive: [1] | [2] | [3] | [4] | [5] | [6] | [7] | [8] | [9] | [10] | [11] | [14] | [15] | [16] | [17] | [18] | [19]

C#CCOC(=O)[C@@H](C)Oc1ccc(Oc2ncc(Cl)cc2F)cc1
inactive: [1] | [2] | [3] | [4] | [5] | [6] | [7] | [8] | [9] | [10] | [11] | [12] | [13] | [16] | [18] | [19]

O=C(O)c1cccc(Cl)n1
active: [2] 68.6 µM | [8] 40.8 µM
inactive: [1] | [3] | [4] | [5] | [6] | [7] | [9] | [10] | [11] | [13] | [15] | [17] | [18] | [19]

C[N+]12CCC(CC1)C(OC(=O)C(O)(c1ccccc1)c1ccccc1)C2 (centres undefined)
inactive: [1] | [2] | [3] | [4] | [5] | [6] | [7] | [8] | [9] | [10] | [11] | [13] | [14] | [15] | [16] | [17] | [18] | [19]
